Experimental findings from the supplement of paper PMC3334620 are described below.

Over roughly 33,000 sequences, “E-score (-0.5 to 0.5)” has its median near -0.054; the highest 2% begin near 0.39. For the sample, the highest values were picked, then their nearest neighbours and some sequences at random.

For the assay, the target named is Ylr278c (UniProt Q05854). As to the kind of experiment: PBM E-score (8-mer binding enrichment) (E-score (-0.5 to 0.5)); higher = stronger / more preferred TF binding. To be noted: protein concentration: 200 nM; construct: GST-DNA-binding domain. The procedure: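 Universal 'all 10-mer' protein binding microarrays (Agilent AMADID 015681) probed with GST-tagged S. cerevisiae TFs (full-length or DBD) made by in vitro transcription/translation (PURExpress), about 100-200 nM. Bound TF was detected with fluorescent anti-GST. Each ungapped 8-mer (which stands for itself and its reverse complement) is scored by the PBM enrichment score (E-score), a modified Wilcoxon-Mann-Whitney statistic from -0.5 to +0.5, computed with the Universal PBM Analysis Suite. Scale: above 0.35 generally sequence-specific binding.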
Chain of UniProt Q05854 (Q05854 whole entry, the tested form may be a part): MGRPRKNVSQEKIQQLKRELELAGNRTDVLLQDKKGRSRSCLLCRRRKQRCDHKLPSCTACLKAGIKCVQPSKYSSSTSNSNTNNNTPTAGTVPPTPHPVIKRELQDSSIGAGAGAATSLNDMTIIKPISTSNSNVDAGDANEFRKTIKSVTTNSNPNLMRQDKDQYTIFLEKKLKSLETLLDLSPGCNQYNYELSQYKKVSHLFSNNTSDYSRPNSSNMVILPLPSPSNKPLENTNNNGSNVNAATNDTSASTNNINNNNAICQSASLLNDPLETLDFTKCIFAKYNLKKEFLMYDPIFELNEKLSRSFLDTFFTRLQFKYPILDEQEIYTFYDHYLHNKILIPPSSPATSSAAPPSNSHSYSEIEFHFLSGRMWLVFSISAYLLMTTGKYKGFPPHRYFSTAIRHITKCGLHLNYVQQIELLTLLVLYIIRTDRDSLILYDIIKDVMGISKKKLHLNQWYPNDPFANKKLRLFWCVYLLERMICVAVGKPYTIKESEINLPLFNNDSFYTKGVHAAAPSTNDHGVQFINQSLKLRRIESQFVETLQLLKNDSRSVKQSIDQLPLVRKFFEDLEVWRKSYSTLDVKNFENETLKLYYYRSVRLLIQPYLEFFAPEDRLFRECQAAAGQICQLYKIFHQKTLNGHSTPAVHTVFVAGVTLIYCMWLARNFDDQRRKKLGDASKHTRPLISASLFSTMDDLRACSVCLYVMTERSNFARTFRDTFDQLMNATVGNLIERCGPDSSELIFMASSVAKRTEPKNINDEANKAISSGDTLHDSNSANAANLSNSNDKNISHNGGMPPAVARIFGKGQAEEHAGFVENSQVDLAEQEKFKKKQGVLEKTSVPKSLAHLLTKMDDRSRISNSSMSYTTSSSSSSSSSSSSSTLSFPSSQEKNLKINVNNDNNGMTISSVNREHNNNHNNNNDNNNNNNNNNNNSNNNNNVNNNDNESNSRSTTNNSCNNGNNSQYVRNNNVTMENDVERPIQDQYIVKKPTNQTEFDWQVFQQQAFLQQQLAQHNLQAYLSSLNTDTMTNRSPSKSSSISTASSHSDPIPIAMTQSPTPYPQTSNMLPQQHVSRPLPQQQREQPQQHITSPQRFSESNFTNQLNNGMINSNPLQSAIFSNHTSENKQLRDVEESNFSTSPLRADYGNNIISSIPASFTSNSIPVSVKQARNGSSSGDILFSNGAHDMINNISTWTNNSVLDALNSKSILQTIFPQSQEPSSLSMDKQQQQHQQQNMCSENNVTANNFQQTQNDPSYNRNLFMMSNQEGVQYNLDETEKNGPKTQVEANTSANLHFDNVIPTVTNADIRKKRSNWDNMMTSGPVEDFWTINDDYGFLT
For ACTCCCAC, the “PBM E-score” value is -0.035.

As to AATCCGAG, the “PBM E-score” value came to 0.288.

Consider ACTCGCAT, for which the “PBM E-score” value was -0.0232.

AACTCCTG: the “PBM E-score” value is 0.152.

Regarding CATCCGCG, the “PBM E-score” value was found to be 0.197.

With AGTCAACC, the “PBM E-score” value was -0.0996.

With AAAATTAT, the “PBM E-score” value came to 0.214.

Take CCGATTCG: the “PBM E-score” value was found to be 0.267.

Turning to AAGCCGGA, the “PBM E-score” value was determined as 0.417.

With ACCCGGGA, the “PBM E-score” value came to 0.307.

GATTGCAC: the “PBM E-score” value amounted to 0.0435.

For AGACCGAT, the “PBM E-score” value was 0.163.

Consider CAACTCGG, for which the “PBM E-score” value was 0.139.

Turning to CACCGGTA, the “PBM E-score” value came to 0.297.

In the case of GGGCTCAC, the “PBM E-score” value was -0.0724.

ATAGTGGC: the “PBM E-score” value was -0.179.

In the case of CCCCGGGA, the “PBM E-score” value was 0.378.

CGTCCGCC: the “PBM E-score” value was 0.319.

Take ATGCTGGC: the “PBM E-score” value was -0.147.

For the sequence CTCTCCGA, the “PBM E-score” value was found to be 0.394.

As to CGAGAATA, the “PBM E-score” value was 0.0398.

On to AGACGGAT, for which the “PBM E-score” value amounted to 0.176.

As to TAAAGAAA, the “PBM E-score” value amounted to 0.0382.

On to GTGGACAA, for which the “PBM E-score” value was 0.124.

Take GGGACCGA: the “PBM E-score” value was 0.164.

For CAGCCACC, the “PBM E-score” value was 0.0671.

Take CTGGGTCC: the “PBM E-score” value is 0.0219.

Take CCCGGCGC: the “PBM E-score” value was 0.338.

For the sequence AGGTGCAC, the “PBM E-score” value was 0.0215.

Consider ATCCCGAG, for which the “PBM E-score” value was 0.308.

With AACGGAAC, the “PBM E-score” value was 0.322.

For GCGCGGAC, the “PBM E-score” value stood at 0.294.

Regarding CTCCGTTA, the “PBM E-score” value amounted to 0.347.

On to GATACCTA, for which the “PBM E-score” value came to -0.0272.

Consider AAAGTCCT, for which the “PBM E-score” value came out at 0.226.

As to TGTGGAAA, the “PBM E-score” value is -0.0101.

On to CCCGCGGG, for which the “PBM E-score” value was 0.363.

On to TCCGAACA, for which the “PBM E-score” value turned out to be 0.429.

On to GAGGGAGA, for which the “PBM E-score” value was -0.145.

Consider CCGGCGCC, for which the “PBM E-score” value was 0.422.

Take AGTCGGGA: the “PBM E-score” value was 0.142.

As to ATCCGTAA, the “PBM E-score” value is 0.155.

On to GCGAGTCA, for which the “PBM E-score” value was -0.0556.

Regarding CATCAGTA, the “PBM E-score” value is -0.233.

Consider AAAAGGTG, for which the “PBM E-score” value was -0.196.

With AGATCGGG, the “PBM E-score” value came out at 0.222.

In the case of AGCCCGGC, the “PBM E-score” value is 0.332.

For GTTCCGAA, the “PBM E-score” value is 0.373.

For GAGCCTCA, the “PBM E-score” value turned out to be -0.171.

In the case of AAGTCCTC, the “PBM E-score” value was determined as 0.122.

On to CATTTGGG, for which the “PBM E-score” value is -0.0571.

For GCATGGCA, the “PBM E-score” value is 0.0442.

In the case of GCCTCCAA, the “PBM E-score” value was -0.134.

In the case of CTCCGCAA, the “PBM E-score” value was found to be 0.409.

As for ATATCGGG, the “PBM E-score” value was 0.313.

Consider ACCGGGGG, for which the “PBM E-score” value was 0.293.

As to CCGAGTAG, the “PBM E-score” value was determined as 0.197.

With GCGGAGCC, the “PBM E-score” value was 0.394.

Consider CGAGTCCA, for which the “PBM E-score” value amounted to -0.144.

For ATCCGAAA, the “PBM E-score” value is 0.368.

Regarding TCGGGTCA, the “PBM E-score” value was 0.232.

For AAACTCCG, the “PBM E-score” value amounted to 0.496.

In the case of AGTCTCCA, the “PBM E-score” value was -0.312.

Take CACCGAAA: the “PBM E-score” value turned out to be 0.184.

For CGAGAACG, the “PBM E-score” value came out at 0.232.

Take ACCAGTCA: the “PBM E-score” value was -0.036.

Consider AGGGATTA, for which the “PBM E-score” value worked out at -0.223.

For AGCCGCCG, the “PBM E-score” value was 0.313.

On to CCCCGGCG, for which the “PBM E-score” value is 0.348.

Turning to GCCTTTAC, the “PBM E-score” value was -0.0652.

In the case of TATCCGGA, the “PBM E-score” value came to 0.469.

Regarding CACTCCGG, the “PBM E-score” value amounted to 0.46.

As to CCGGTCCA, the “PBM E-score” value amounted to 0.21.

On to CGGAGATC, for which the “PBM E-score” value amounted to 0.479.

With CGGACCCG, the “PBM E-score” value came to 0.394.

As for CGGACTTC, the “PBM E-score” value turned out to be 0.473.

In the case of GTTTCGTA, the “PBM E-score” value amounted to 0.0178.

CGCCGGAC: the “PBM E-score” value was found to be 0.447.

As for GCTTTCCA, the “PBM E-score” value was found to be -0.0584.

On to CCTAGCTA, for which the “PBM E-score” value worked out at -0.246.

Consider CTTCGGAA, for which the “PBM E-score” value was found to be 0.419.

Take CGGAGTAG: the “PBM E-score” value is 0.465.

Regarding CCCGCGGA, the “PBM E-score” value is 0.409.

In the case of AATGGGCC, the “PBM E-score” value is 0.0902.

With ACCACTTA, the “PBM E-score” value was -0.0492.

In the case of ACTCCCCT, the “PBM E-score” value was 0.174.

As for CGGTCCGA, the “PBM E-score” value amounted to 0.455.
